The list is not random: actives were taken first. Their share in the collection is about 10%.
GPT2 inhibitor: blocks human glutamate pyruvate transaminase 2. Potency, µM (titrated, usually from 57.7 µM), without a hit: top-dose activity change, negative = inhibition, usual class: inhibitors. 0.25% of 100,000 active. AID 1671188. Recombinant GPT2, coupled pyruvate oxidase/HRP Amplex Red fluorescence; also: % is scaled to controls: 0 for no effect and ±100 for the full control effect; nearly all actives have a fitted effect of over 60% in size
Target sequence (Q8TD30 whole entry, looked up): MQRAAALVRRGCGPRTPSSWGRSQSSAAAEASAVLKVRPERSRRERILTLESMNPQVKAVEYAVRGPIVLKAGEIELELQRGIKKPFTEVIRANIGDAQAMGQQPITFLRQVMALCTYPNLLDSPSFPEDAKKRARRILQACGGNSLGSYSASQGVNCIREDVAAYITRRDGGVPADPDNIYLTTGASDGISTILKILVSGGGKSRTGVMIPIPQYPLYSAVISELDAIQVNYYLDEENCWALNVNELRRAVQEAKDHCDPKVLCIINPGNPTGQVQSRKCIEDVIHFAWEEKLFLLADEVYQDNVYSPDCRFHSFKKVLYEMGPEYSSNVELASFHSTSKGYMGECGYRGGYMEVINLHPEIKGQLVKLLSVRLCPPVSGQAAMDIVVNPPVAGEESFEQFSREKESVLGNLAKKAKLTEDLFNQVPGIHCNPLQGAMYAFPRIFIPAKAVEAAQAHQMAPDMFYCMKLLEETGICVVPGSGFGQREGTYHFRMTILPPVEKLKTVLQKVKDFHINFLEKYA
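Recombinant GPT2 (10ng/uL) with 250uM a-KG and 2mM L-alanine, 30 min at room temperature, in HEPES pH 7.5 buffer. Pyruvate detected by pyruvate oxidase/HRP/Amplex Red fluorescence after 30 min in the dark; AOA (50uM) as positive control.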
3T3 cytotox: cytotoxic compounds in NIH 3T3 cells; Potency, µM (titrated, usually from 96.7 µM), for inactives: at the highest dose activity change, negative = cytotoxicity, usual class: inhibitors; 4.3% of 94,000 active; AID 1345082; NIH 3T3 viability, CellTiter-Glo ATP luminescence, 48-72 h; also: % is scaled to controls: 0 for no effect and ±100 for the full control effect; nearly all actives have a fitted effect of over 55% in size
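Cytotoxicity is measured as loss of cellular ATP: NIH 3T3 cells (400/well) are exposed to compound for 48 or 72 hr at 37 °C, then CellTiter-Glo luminescence is imaged after 10 min at room temperature.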
HEK293 tox: HEK 293 cell cytotoxicity; HEK 293 viability, ATP luminescence (CellTiter-Glo), 48-72 h; Potency, µM (titrated, usually from 115 µM), inactives show at the top dose activity change, negative = cytotoxicity, hits mostly inhibitors; 6.6% of 94,000 active; AID 1345083; also: % is scaled to controls: 0 for no effect and ±100 for the full control effect; nearly all actives have a fitted effect of over 60% in size
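ATP-coupled CellTiter-Glo luminescence served as viability read-out, recorded 10 min after reagent addition at room temperature. HEK 293 cells, 250 cells/well, had been incubated with pintool-transferred compound for 48 or 72 hr at 37 degree Celsius.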
FLuc inh-1: blocks purified firefly luciferase enzyme activity. purified P. pyralis luciferase, luminescence, biochemical. AID 1347043. P08659. Potency, µM (series often up to 115 µM), usual class: inhibitors. 2.5% of 76,000 active; also: % is scaled to controls: 0 for no effect and ±100 for the full control effect; nearly all actives have a fitted effect of over 65% in size
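Luminescence read by CCD imaging after purified firefly luciferase (10nM final) was added to substrate buffer holding 10uM D-luciferin and 10uM ATP, pH 7.5, pre-dosed with compound.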
NPR1 antag: human Npr1 receptor antagonism; P16066; HEK293 hNpr1 GloSensor cGMP, ANP-stimulated luminescence; 1.6% of 76,000 active; Potency, µM (doses to about 46.3 µM), for inactives: at the top dose activity change, negative = inhibition, usual class: inhibitors; calls by dose curve; also: % is scaled to controls: 0 for no effect and ±100 for the full control effect; nearly all actives have a fitted effect of over 60% in size
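Compound pre-incubated 30 min at room temperature on GloSensor-loaded HEK293 cells stably carrying hNpr1 and the pGS-40F cGMP biosensor. Stimulation uses hNppA at 0.1 nM final; luminescence is taken at baseline and 20 min post-agonist.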
FLuc SDR -ATP: binders stabilizing firefly luciferase, without ATP. shares compounds with FLuc inh-1. 7.8% of 1,300 active. Purified FLuc-C-HiBiT, Nano-Glo HiBiT luminescence, no ATP. Potency, µM (titrated, usually from 32.7 µM), for inactives: at the top dose activation (signal gain), most hits filed as activators; also: nearly all actives have a fitted effect of over 55% in size
FLuc SDR ATP: binders stabilizing firefly luciferase, plus ATP. shares compounds with FLuc inh-1. purified FLuc-C-HiBiT + ATP, HiBiT complementation luminescence. Potency, µM (highest dose often 32.7 µM), for inactives: top-dose activation (gain of signal), actives largely listed as activators. 8.7% of 1,300 active;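 also: signal reports ligand binding via conformational change of the enzyme rather than luciferase catalysis; % of control where 0% means no effect; nearly all actives have a fitted effect of over 55% in size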
FLuc inh-2: blocks firefly luciferase enzymatic activity; purified FLuc-C-HiBiT enzyme, luciferin luminescence; Potency, µM (titrated, usually from 32.7 µM), inactives show at the highest dose activity change, negative = inhibition, usual class: inhibitors; 42% of 1,300 active; AID 1963320; shares compounds with FLuc inh-1; also: % is scaled to controls: 0 for no effect and ±100 for the full control effect; nearly all actives have a fitted effect of over 70% in size
The depositor's hits bear a star; i = inactive; ? = inconclusive; . = no result given; [ ] = another dose, or the depositor's remark. Unless noted, calls follow the shape of the dose curve; as a rule, active = well fitted curve in the direction sought with a large enough effect; inconclusive = small, poorly fitted or top-dose-only effect, or another doubt; inactive = no such curve, though single readings can be large; an effect the other way counts as inactive or inconclusive. Potency is read from the fitted curve at half-maximal effect.

SMILES	GPT2 inhibitor	3T3 cytotox	HEK293 tox	FLuc inh-1	NPR1 antag	FLuc SDR -ATP	FLuc SDR ATP	FLuc inh-2
CN(Cc1ccc(F)cc1)C(=O)Nc1ccccc1	-3%[88.5 µM]	?	-25%[172 µM]	i	0%[70.6 µM]	.	.	.
CCN1CCN(C(=O)c2cc3n(n2)CC(c2ccc(Br)cc2)OC3)CC1 (centres undefined)	-34%	?	?	i	-25%	.	.	.
CNC(=O)c1cc(C)nc2onc(C3CCN(C(=O)Cc4ccc(OC)cc4)C3)c12 (centres undefined)	.	-24%	-12%	.	.	.	.	.
COCCN1CCC2(C1)CN(C)c1ccc(C(=O)NCCOc3ccccc3)cc12 (centres undefined)	0%[88.5 µM]	?	?	i	-6%[70.6 µM]	.	.	.
CC1(Cc2ccc3c(c2)OCO3)CCCN(C(=O)c2ccc3ncsc3c2)C1 (centres undefined)	i	-19%	45µM*	7.9µM*	-23%	?	18%	?
Cc1csc(SCC(=O)N[C@H]2[C@H]3CCO[C@H]3[C@@H]2NS(C)(=O)=O)n1	-3%[11.5 µM]	i	i	i	2%	.	.	.
COc1ccc(C(=O)Nc2cc(C)c(O)c(-c3nc4ccccc4s3)c2)cc1OC	.	.	.	.	.	21%	13%	?
Fc1cc(Nc2ncc(-c3cccnc3)c3c2OCC3)cc(N2CCOCC2)c1	i	?	?	?	-3%[70.6 µM]	.	.	.
COc1cccc(-c2cc3c(=O)n(CCNC(=O)c4cc(C)cc(C)c4)ccn3n2)c1	i	-15%	-18%	?	-22%	.	.	.
CN(C)c1ccc(CN2CCC3(COc4ccccc4C(=O)N3)C2)cc1 (centres undefined)	i	?	?	i	-3%	.	.	.
Cn1nc(C2CCCC2)cc1N[S+](=O)([O-])c1ccccc1	3%[88.5 µM]	?	-2%[172 µM]	.	.	.	.	.
CCN(CC)C(=O)N1CCOC(c2ccc3cc(OC)ccc3c2)C1 (centres undefined)	5%	?	?	1.6µM*	11µM*	30%	?	5.6µM*
CC(C)(C)c1ccc(-c2cc(C[C@H]3CNCC[C@H]3CC(=O)N3CCN(c4ccc(F)cc4)CC3)no2)cc1	i	?	?	i	-3%	.	.	.
O=C(c1ccsc1)N1CCN(C(=O)c2nnn3c2COC(c2ccccc2)C3)CC1 (centres undefined)	1%	-2%	-6%	i	1%	.	.	.
Cc1cc(C)cc(-c2ccc(CN3CC4CCC(C3)N4c3ccc(C(F)(F)F)cc3)cc2)c1	-13%	-18%	-3%	.	.	.	.	.
C=CCNC(=O)c1cccc2c(C)nnn12	?	-13%[174 µM]	-15%[230 µM]	14µM*	-15%[70.6 µM]	11%[65.7 µM]	14%[65.7 µM]	-13%[65.7 µM]
O=C(c1csc(Cc2ccccc2)n1)N1CCC2(CCCNC2)C1 (centres undefined)	-21%	2%	-7%	i	-5%	.	.	.
CCOc1ccc(-c2cc3c(=O)n(CCNC(=O)c4cccc(C#N)c4)ccn3n2)cc1	3%	3%	2%	0.79µM*	-1%	26%	15%	?
O=C1NCCCCCCN(C(=O)Nc2ccc3c(c2)OCCO3)[C@H]2CCC[C@@H]12	4%	-17%	-9%	1.1µM*	?	?	?	3.5µM*
O=[S+]1([O-])NC2(CCN(Cc3ccc(F)cc3)C2)CNc2ccccc21 (centres undefined)	i	-22%	?	i	-5%	.	.	.
Cc1ccc(C(=O)Nc2onc3c2CCCC3)cc1	.	.	.	.	.	?	3.9µM*	0.99µM*
c1ccc(CN2CCNc3cnc(Nc4ccncn4)cc3C2)cc1	?	?	?	i	-2%[70.6 µM]	.	.	.
